Among the data in PubChem BioAssay (NCI) are growth inhibition values, retold here.

About 79,000 compounds went through this panel and 15% of them were active in at least one assay; those are over-represented in the sample as a whole. A number with no mark means an inactive call. Active and inactive are the calls of the source. Cut-off read from the data, not from the text of the source: active = growth inhibition above about 70%; inactive = the rest.

Test [1] can be described thus: NCI Yeast Anticancer Drug Screen. Data for the rad50 strain (AID 155).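 Note: 0% = growth of vehicle-only cultures of the same strain.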 To be noted: S. cerevisiae rad50 strain growth inhibition, hits give high values. In short, it runs like this:
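Cells are treated with compound, grown, and their growth is then scored against vehicle-only cultures of the same repair-deficient yeast strain.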

Test [2] can be described thus: NCI Yeast Anticancer Drug Screen. Data for the mec2-1 strain (AID 157). Conditions: S. cerevisiae mec2-1 strain, hits give high values. In short, it runs like this:
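Vehicle-treated cultures served as reference for growth inhibition of compound-exposed mec2-1 yeast.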

Test [3] can be described thus: NCI Yeast Anticancer Drug Screen. Data for the sgs1 mgt1 strain (AID 161).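 Note: 0% = growth of cultures given vehicle only.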 To be noted: S. cerevisiae sgs1 mgt1 strain, hits give high values. In short, it runs like this: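 Inhibition of yeast growth, normalised to vehicle-treated controls, is reported for a strain bearing genetic alterations in DNA damage repair.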
A short description of test [4]: NCI Yeast Anticancer Drug Screen. Data for the cln2 rad14 strain (AID 165).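 Note: 0% = growth equal to vehicle treated cultures.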 To be noted: S. cerevisiae cln2 rad14 strain, hits give high values. In short, it runs like this: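 Each compound was tested on cln2 rad14 yeast. Inhibition of growth was calculated against vehicle-exposed controls.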
The nature of test [5]: NCI Yeast Anticancer Drug Screen. Data for the bub3 strain (AID 167). To be noted: S. cerevisiae bub3 mutant strain, hits give high values. In short, it runs like this: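 Part of a panel of yeast mutants defective in DNA damage repair or cell cycle regulation. Each strain is grown with compound, and inhibition is calculated relative to solvent-treated cultures.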
Test [6] is described as follows: NCI Yeast Anticancer Drug Screen. Data for the mlh1 rad18 strain (AID 175). To be noted: S. cerevisiae mlh1 rad18 strain growth inhibition, hits give high values. The essentials:
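Vehicle-treated cultures served as the reference for growth inhibition in a yeast strain carrying DNA damage repair alterations exposed to each compound.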

Setting [7] is: at 5.0 µM (retest, dose inferred, filed as 0.5).
Where [8] appears, read: at 50.0 µM (retest, dose inferred, filed as 5.0).

Take `C[C@]12CC[C@H]3[C@@H](CCC4=CC(=O)CC[C@@H]43)[C@@H]1CC[C@@H]2OC1(O)C(=O)c2ccccc2C1=O`: the growth inhibition was -7% in test [1] (setting [7]); 47% in test [1] (setting [8]); 65.2% in test [1] (at 50.0 µM); -6% in test [2] (setting [7]); 21% in test [2] (setting [8]); 27.4% in test [2] (at 50.0 µM). Further, the growth inhibition in test [3] (setting [7]) is -2%; in test [3] (setting [8]) it was 59%; in test [3] (at 50.0 µM), 74.8% (active); in test [4] (setting [7]), -16%; in test [4] (setting [8]) it was 22%; in test [4] (at 50.0 µM) it was 20.5%. Besides, the growth inhibition in test [5] (setting [7]) was -8%; in test [5] (setting [8]), 44%; in test [5] (at 50.0 µM), 69.9%; in test [6] (setting [7]), 11%; in test [6] (setting [8]), 44%; in test [6] (at 50.0 µM), 61.7%.

With `C[CH2][Sn]([Cl])([CH2]C)[O][Sn]([CH2]C)([CH2]C)[O][Sn]([Cl])([CH2]C)[CH2]C`, the growth inhibition was 16% in test [1] (setting [7]); 79% (active) in test [1] (setting [8]); 76% (active) in test [1] (at 50.0 µM); 19% in test [2] (setting [7]); 84% (active) in test [2] (setting [8]); 81% (active) in test [2] (at 50.0 µM). For the same molecule, the growth inhibition is -17% in test [3] (setting [7]); 89% (active) in test [3] (setting [8]); 86.3% (active) in test [3] (at 50.0 µM); 15% in test [4] (setting [7]); 90% (active) in test [4] (setting [8]); 82.2% (active) in test [4] (at 50.0 µM). The growth inhibition in test [5] (setting [7]) is 12%; in test [5] (setting [8]), 89% (active); in test [5] (at 50.0 µM) it was 83.2% (active); in test [6] (setting [7]) it was 11%; in test [6] (setting [8]) it was 77% (active); in test [6] (at 50.0 µM) it was 81.4% (active).

Turning to `COc1ccc(OC)c(C=O)c1`, the growth inhibition is 1% in test [1] (setting [7]); 5% in test [1] (setting [8]); 24.9% in test [1] (at 50.0 µM); 0% in test [2] (setting [7]); 7% in test [2] (setting [8]); -12.2% in test [2] (at 50.0 µM). The growth inhibition in test [3] (setting [7]) was -2%; in test [3] (setting [8]), 12%; in test [3] (at 50.0 µM), -11.7%; in test [4] (setting [7]), 2%; in test [4] (setting [8]) it was 4%; in test [4] (at 50.0 µM) it was -38.2%. Besides, the growth inhibition was 2% in test [5] (setting [7]); 7% in test [5] (setting [8]); -35% in test [5] (at 50.0 µM); -1% in test [6] (setting [7]); 14% in test [6] (setting [8]); -8% in test [6] (at 50.0 µM).

Consider `C[C@]12CC[C@H]3[C@@H](C[C@@H](F)C4=CC(=O)CC[C@@]43C)[C@@H]1CC[C@@H]2O`, for which the growth inhibition in test [1] (setting [7]) is 7%; in test [1] (setting [8]), 46%; in test [1] (at 50.0 µM), 56.2%; in test [2] (setting [7]), 3%; in test [2] (setting [8]), 58%; in test [2] (at 50.0 µM), 7.4%. Further, the growth inhibition in test [3] (setting [7]) was 4%; in test [3] (setting [8]), 93% (active); in test [3] (at 50.0 µM) it was 56%; in test [4] (setting [7]), -2%; in test [4] (setting [8]), 30%; in test [4] (at 50.0 µM), 6.75%. Besides, the growth inhibition in test [5] (setting [7]) is 0%; in test [5] (setting [8]) it was 80% (active); in test [5] (at 50.0 µM), 34%; in test [6] (setting [7]), 15%; in test [6] (setting [8]), 86% (active); in test [6] (at 50.0 µM) it was 30.1%.

For the molecule `CCOP(=O)(Oc1ccc([N+](=O)[O-])cc1)c1ccccc1C(C)C` (configuration not stated), the growth inhibition is 11% in test [1] (setting [7]); 49% in test [1] (setting [8]); 90.8% (active) in test [1] (at 50.0 µM); 25% in test [2] (setting [7]); 70% (active) in test [2] (setting [8]); 90.8% (active) in test [2] (at 50.0 µM). For the same molecule, the growth inhibition in test [3] (setting [7]) was -11%; in test [3] (setting [8]) it was 92% (active); in test [3] (at 50.0 µM), 95.6% (active); in test [4] (setting [7]), 40%; in test [4] (setting [8]), 34%; in test [4] (at 50.0 µM), 95.6% (active). In addition, the growth inhibition in test [5] (setting [7]) was 12%; in test [5] (setting [8]), 49%; in test [5] (at 50.0 µM), 96.8% (active); in test [6] (setting [7]), -11%; in test [6] (setting [8]), 77% (active); in test [6] (at 50.0 µM), 96.7% (active).

As for `CC1(O)CC([CH2][Hg][I])OC([CH2][Hg][I])C1` (configuration not stated), the growth inhibition in test [1] (setting [7]) is 99% (active); in test [1] (setting [8]) it was 99% (active); in test [1] (at 50.0 µM), 96.3% (active); in test [2] (setting [7]), 99% (active); in test [2] (setting [8]), 99% (active); in test [2] (at 50.0 µM), 98.3% (active). The growth inhibition in test [3] (setting [7]) was 100% (active); in test [3] (setting [8]), 99% (active); in test [3] (at 50.0 µM) it was 96% (active); in test [4] (setting [7]), 99% (active); in test [4] (setting [8]) it was 98% (active); in test [4] (at 50.0 µM), 98% (active). Further, the growth inhibition in test [5] (setting [7]) was 99% (active); in test [5] (setting [8]), 98% (active); in test [5] (at 50.0 µM) it was 98.6% (active); in test [6] (setting [7]), 99% (active); in test [6] (setting [8]) it was 99% (active); in test [6] (at 50.0 µM), 91.6% (active).

For `Cc1cc(C)c(O)c(C)c1.[Hg]`, the growth inhibition in test [1] (setting [7]) is 99% (active); in test [1] (setting [8]), 98% (active); in test [1] (at 50.0 µM) it was 99.5% (active); in test [2] (setting [7]) it was 99% (active); in test [2] (setting [8]) it was 99% (active); in test [2] (at 50.0 µM), 99.5% (active). In addition, the growth inhibition in test [3] (setting [7]) is 99% (active); in test [3] (setting [8]), 99% (active); in test [3] (at 50.0 µM) it was 99.5% (active); in test [4] (setting [7]), 99% (active); in test [4] (setting [8]), 99% (active); in test [4] (at 50.0 µM) it was 99.4% (active). The growth inhibition in test [5] (setting [7]) is 98% (active); in test [5] (setting [8]) it was 99% (active); in test [5] (at 50.0 µM) it was 99.3% (active); in test [6] (setting [7]), 98% (active); in test [6] (setting [8]), 98% (active); in test [6] (at 50.0 µM) it was 99.5% (active).

For `COC1/C=C\C=C(/C)C(=O)NC2=CC(=O)C(NCCCl)=C(CC(C)CC(OC)C(O)C(C)/C=C(/C)C1OC(N)=O)C2=O` (configuration not stated), the growth inhibition in test [1] (setting [7]) was 24%; in test [1] (setting [8]), 97% (active); in test [1] (at 50.0 µM), 91% (active); in test [2] (setting [7]) it was 49%; in test [2] (setting [8]), 98% (active); in test [2] (at 50.0 µM) it was 92.3% (active). In addition, the growth inhibition in test [3] (setting [7]) is 89% (active); in test [3] (setting [8]) it was 99% (active); in test [3] (at 50.0 µM), 92.6% (active); in test [4] (setting [7]) it was 88% (active); in test [4] (setting [8]) it was 94% (active); in test [4] (at 50.0 µM), 90.4% (active). Besides, the growth inhibition in test [5] (setting [7]) was 87% (active); in test [5] (setting [8]) it was 98% (active); in test [5] (at 50.0 µM) it was 90.5% (active); in test [6] (setting [7]), 53%; in test [6] (setting [8]), 98% (active); in test [6] (at 50.0 µM), 89% (active).

Consider `CC(=O)[CH-]C(=O)c1ccccc1.CC(=O)[CH-]C(=O)c1ccccc1.C[C@]12CCC(=O)C=C1CC[C@@H]1C2CC[C@@]2(C)C1CC[C@@H]2[O-].C[C@]12CCC(=O)C=C1CC[C@@H]1C2CC[C@@]2(C)C1CC[C@@H]2[O-].Cl.[Ti+4]` (some centres not stated), for which the growth inhibition in test [1] (setting [7]) was 41%; in test [1] (setting [8]), 78% (active); in test [1] (at 50.0 µM) it was 76.8% (active); in test [2] (setting [7]), 35%; in test [2] (setting [8]) it was 84% (active); in test [2] (at 50.0 µM), 70.8% (active). Also, the growth inhibition is 39% in test [3] (setting [7]); 85% (active) in test [3] (setting [8]); 78.8% (active) in test [3] (at 50.0 µM); 26% in test [4] (setting [7]); 48% in test [4] (setting [8]); 50.9% in test [4] (at 50.0 µM). For the same molecule, the growth inhibition in test [5] (setting [7]) was 37%; in test [5] (setting [8]) it was 86% (active); in test [5] (at 50.0 µM), 76.5% (active); in test [6] (setting [7]), 47%; in test [6] (setting [8]), 84% (active); in test [6] (at 50.0 µM), 73.2% (active).
